Measurements: PubChem BioAssay (EPA / NIEHS)
Inconclusive results are not listed. Calls of active or inactive are those of the source. How the source made its calls, unless noted: active means hit-call score of the fitted dose curve at least 0.9, where 1 is the maximum; inconclusive means response in the unintended direction; inactive means score below 0.9.

Experiments:
[1] = molecular target: Cellular tumor antigen p53 (Homo sapiens) (UniProt P04637); experiment: TOX21_p53_BLA_p2_ratio: Tox21 HCT-116 p53 Agonism Beta-lactamase Assay, Ratio, Phase 2 (AID 2283592)
Sequence of Cellular tumor antigen p53 (Homo sapiens) (P04637 whole entry, looked up): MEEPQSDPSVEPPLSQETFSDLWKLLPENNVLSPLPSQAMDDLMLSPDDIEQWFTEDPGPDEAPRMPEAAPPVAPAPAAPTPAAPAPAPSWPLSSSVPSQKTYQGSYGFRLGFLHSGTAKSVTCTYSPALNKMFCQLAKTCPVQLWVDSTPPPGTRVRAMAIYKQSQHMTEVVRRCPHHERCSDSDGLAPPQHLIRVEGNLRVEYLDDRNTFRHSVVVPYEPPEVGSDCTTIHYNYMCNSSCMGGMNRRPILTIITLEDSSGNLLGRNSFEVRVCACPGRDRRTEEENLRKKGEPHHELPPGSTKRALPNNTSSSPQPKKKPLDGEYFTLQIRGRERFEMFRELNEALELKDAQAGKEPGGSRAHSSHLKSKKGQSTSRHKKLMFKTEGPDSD
Method in brief: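 In this cell-based reporter format, HCT116 cells were dosed with chemicals delivered from DMSO by 217-fold dilution and incubated 16 h at 37C. Emission at 460 and 530 nm after 2 h CCF4-AM loading provided the ratio, fitted upward versus DMSO.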

[2] = TOX21_p53_BLA_p4_viability: Viability Assessment in the Tox21 HCT-116 p53 Agonism Beta-lactamase Assay, Phase 4 (AID 2283597);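 further: hits lower the luminescence signal meaning cytotoxicity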
Method in brief: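 We seeded HCT116 p53 reporter cells at 4000/well and waited 5 h. We then added compounds in DMSO at a 217-fold dilution and incubated for 16 h. Viability was read as CellTiter-Glo luminescence after 30 min at RT.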

[3] = molecular target: Cellular tumor antigen p53 (Homo sapiens) (UniProt P04637); experiment: TOX21_p53_BLA_p5_ratio: Tox21 HCT-116 p53 Agonism Beta-lactamase Assay, Ratio, Phase 5 (AID 2283599)
Method in brief: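 HCT-116 cells carrying a p53-inducible beta-lactamase reporter were seeded at 4000 cells/well and dosed after 5 h with compound in DMSO (217-fold dilution). After 16 h at 37C, CCF4-AM substrate was added for 2 h, and the 460/530 nm emission ratio was scored as gain-of-signal versus DMSO.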

[4] = TOX21_p53_BLA_p5_viability: Viability Assessment in the Tox21 HCT-116 p53 Agonism Beta-lactamase Assay, Phase 5 (AID 2283600)
Method in brief: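 Compounds, pinned from DMSO at 217-fold dilution, were left on the cells for 16 h. The viability endpoint was ATP content measured by CellTiter-Glo luminescence, where falling signal reflects cytotoxicity.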

[5] = molecular target: Cellular tumor antigen p53 (Homo sapiens) (UniProt P04637); experiment: TOX21_p53_BLA_p4_ratio: Tox21 HCT-116 p53 Agonism Beta-lactamase Assay, Ratio, Phase 4 (AID 2283601)
Method in brief: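 HCT116 cells carrying an inducible beta-lactamase reporter were plated at 4000 cells/well, rested 5 h, then exposed to compounds in DMSO (217-fold dilution) for 16 h at 37C. CCF4-AM substrate was loaded 2 h at room temperature; 460/530 nm emission ratio scored gain-of-signal versus DMSO.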

[6] = molecular target: Cellular tumor antigen p53 (Homo sapiens) (UniProt P04637); experiment: TOX21_p53_BLA_p3_ratio: Tox21 HCT-116 p53 Agonism Beta-lactamase Assay, Ratio, Phase 3 (AID 2283596)
Method in brief: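 HCT116 p53-bla cells (4000/well) given compound in DMSO (217-fold dilution) after 5 h, incubated 16 h at 37C. CCF4-AM substrate 2 h at room temperature; 460/530 nm emission ratio, gain fitted against DMSO.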

PGR (gene 5241) [7] = molecular target: PGR (gene 5241) (UniProt P06401); experiment: TOX21_PR_BLA_Followup_Antagonist_ratio: Tox21 HEK293 Progesterone Receptor (PR) Antagonism Beta-lactamase Follow-Up Assay, Ratio (AID 2283934)
Sequence of PGR (gene 5241) (P06401 whole entry, looked up): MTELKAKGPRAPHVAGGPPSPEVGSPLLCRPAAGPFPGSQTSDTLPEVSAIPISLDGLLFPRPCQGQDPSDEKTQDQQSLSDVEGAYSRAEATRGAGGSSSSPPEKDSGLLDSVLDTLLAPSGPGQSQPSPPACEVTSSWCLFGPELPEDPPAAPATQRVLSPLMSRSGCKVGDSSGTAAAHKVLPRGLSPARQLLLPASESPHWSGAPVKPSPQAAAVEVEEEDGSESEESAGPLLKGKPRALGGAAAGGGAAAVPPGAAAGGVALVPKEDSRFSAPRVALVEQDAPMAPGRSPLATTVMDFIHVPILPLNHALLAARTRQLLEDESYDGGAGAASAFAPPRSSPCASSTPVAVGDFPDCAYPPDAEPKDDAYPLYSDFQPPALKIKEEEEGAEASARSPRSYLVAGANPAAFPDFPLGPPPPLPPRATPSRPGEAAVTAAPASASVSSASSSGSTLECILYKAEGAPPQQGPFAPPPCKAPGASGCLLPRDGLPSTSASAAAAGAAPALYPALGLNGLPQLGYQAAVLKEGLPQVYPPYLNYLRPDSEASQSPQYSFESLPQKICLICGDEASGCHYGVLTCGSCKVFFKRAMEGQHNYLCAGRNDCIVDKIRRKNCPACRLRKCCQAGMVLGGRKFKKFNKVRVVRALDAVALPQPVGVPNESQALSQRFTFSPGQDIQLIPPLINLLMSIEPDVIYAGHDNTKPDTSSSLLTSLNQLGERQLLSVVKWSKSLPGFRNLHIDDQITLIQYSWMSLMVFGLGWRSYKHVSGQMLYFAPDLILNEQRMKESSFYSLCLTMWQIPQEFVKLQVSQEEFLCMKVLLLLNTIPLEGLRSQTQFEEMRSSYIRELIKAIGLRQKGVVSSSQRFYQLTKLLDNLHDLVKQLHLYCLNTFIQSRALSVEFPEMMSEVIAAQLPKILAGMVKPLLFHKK
Method in brief: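 PR-UAS-bla HEK293T cells, 3,000/well in 2% charcoal-stripped FBS, given compound plus 1nM R5020 agonist for 16 hr at 37C. Beta-lactamase FRET substrate 2 hours, ratio cleaved/uncleaved fluorescence; viability by CellTiter-Glo in same wells.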

[8] = TOX21_PR_BLA_Followup_Agonist_viability: Viability Assessment in the Tox21 HEK293 Progesterone Receptor (PR) Agonism Beta-lactamase Follow-Up Assay (AID 2283935);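 further: signal loss means lower viability so actives are cytotoxic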
Method in brief: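 PR-UAS-bla HEK293T cells in 2% charcoal-stripped FBS medium, plated 6 hr before compound addition, exposed 16 hr at 37C. Viability read by CellTiter-Glo ATP luminescence after 30 min at room temperature, in the same wells as the beta-lactamase readout.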

PGR (gene 5241) [9] = molecular target: PGR (gene 5241) (UniProt P06401); experiment: TOX21_PR_LUC_Followup_Antagonist: Tox21 HEK293 Progesterone Receptor (PR) Antagonism Luciferase Follow-Up Assay (AID 2283938);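 further: curve fitted upward as signal gain over DMSO baseline despite antagonist label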
Method in brief: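 Luminescence from ONE-Glo reagent, measured after 30 min at room temperature, served as readout. Cells (HEK293 carrying PR-A-luc) had been treated 16 h at 37C with DMSO-dissolved compounds. Activity was fitted against DMSO controls.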

[10] = TOX21_PR_LUC_Followup_Antagonist_viability: Viability Assessment in the Tox21 HEK293 Progesterone Receptor (PR) Antagonism Luciferase Follow-Up Assay (AID 2283940)
Method in brief: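 HEK293-PR-A-luc cells kept in charcoal-stripped FBS medium were plated 5 h before compound addition, then exposed 16 h at 37C; viability read as cellular ATP by luciferase luminescence, loss of signal indicating cytotoxicity.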

[11] = TOX21_PR_LUC_Followup_Agonist_viability: Viability Assessment in the Tox21 HEK293 Progesterone Receptor (PR) Agonism Luciferase Follow-Up Assay (AID 2283941);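 further: loss of signal means cytotoxicity so actives lower viability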
Method in brief: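 HEK293-PR-A-luc cells, kept in 10% charcoal-stripped FBS medium, were treated with compounds for 16 h at 37C. Viability read as cellular ATP by luciferase-coupled luminescence; loss of signal indicates cytotoxicity.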

[12] = CCTE_Shafer_MEA_dev_firing_rate_mean: CCTE's Neural Network Formation Assay for Mean Firing Rate, Shafer Lab (AID 2284031; active means hit-call score of the fitted dose curve at least 0.9, where 1 is the maximum; inactive means score below 0.9)
Method in brief: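 Primary rat cortical neurons on 48-well MEA plates, exposed from plating day 0 with dosing renewed on DIV 5 and 9. Mean well firing rate over active electrodes, recorded days 5, 7, 9, 12, summarised as trapezoidal AUC.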

[13] = CCTE_Shafer_MEA_dev_per_burst_spike_percent: CCTE's Neural Network Formation Assay for Percent of Spikes in a Burst, Shafer Lab (AID 2284032; active means hit-call score of the fitted dose curve at least 0.9, where 1 is the maximum; inactive means score below 0.9)
Method in brief: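 Rat primary cortical neurons on 16-electrode MEA wells, dosed from plating day 0 for 12 days with renewal on DIV 5 and 9; spikes-in-bursts percentage averaged over bursting electrodes, collapsed as AUC across days 5, 7, 9, 12; loss direction versus DMSO.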

[14] = CCTE_Shafer_MEA_dev_active_electrodes_number: CCTE's Neural Network Formation Assay for Number of Active Electrodes, Shafer Lab (AID 2284040)
Method in brief: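 Primary rat cortical neurons on 16-electrode MEA wells, exposed from day 0 through day 12 with compound renewed at DIV 5 and 9 feeds. Active electrodes (mean firing ≥5 spikes/min) counted at DIV 5, 7, 9, 12; trapezoidal AUC across days, loss-of-signal versus DMSO.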

[15] = CCTE_Shafer_MEA_dev_burst_rate: CCTE's Neural Network Formation Assay for Burst Rate, Shafer Lab (AID 2284042; active means hit-call score of the fitted dose curve at least 0.9, where 1 is the maximum; inactive means score below 0.9)
Method in brief: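 Exposure ran continuously over 12 days of network development in rat cortical cultures, with compound refreshed during full media changes on DIV 5 and 9. Single-electrode bursts per recording time, well-mean over active electrodes, trapezoidal AUC across days 5–12, fitted downward relative to DMSO.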

[16] = CCTE_Shafer_MEA_dev_bursting_electrodes_number: CCTE's Neural Network Formation Assay for Number of Bursting Electrodes, Shafer Lab (AID 2284043)
Method in brief: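 Primary rat cortical neurons were cultured on PEI-coated 48-well MEA plates (16 electrodes/well) and exposed from plating through day 12, with compound renewed at feeds on DIV 5 and 9. Electrodes bursting ≥1 per 2 min were counted on DIV 5, 7, 9, 12; trapezoidal AUC taken.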

[17] = CCTE_Shafer_MEA_dev_per_burst_interspike_interval: CCTE's Neural Network Formation Assay for Burst Interspike Interval, Shafer Lab (AID 2284044; active means hit-call score of the fitted dose curve at least 0.9, where 1 is the maximum; inactive means score below 0.9)
Method in brief: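 Readout is the average time between spikes inside single-electrode bursts, taken as a well mean across bursting electrodes. Cortical neurons from rat developed networks on MEA plates under continuous 12-day exposure; recordings on days 5, 7, 9 and 12 were integrated by trapezoidal AUC.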

[18] = CCTE_Shafer_MEA_dev_interburst_interval_mean: CCTE's Neural Network Formation Assay for Mean Interburst Interval, Shafer Lab (AID 2284046; active means hit-call score of the fitted dose curve at least 0.9, where 1 is the maximum; inactive means score below 0.9;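 further: well-mean interburst interval of bursting electrodes as AUC over four recording days; curve fitted for decrease in interburst interval relative to DMSO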)
Method in brief: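 Primary rat cortical neurons on PEI-coated 48-well MEA plates (laminin added with cells at plating) (16 electrodes/well), exposed from plating day 0 with renewal at DIV 5 and 9. Mean inter-burst interval averaged over bursting electrodes, AUC across days 5, 7, 9, 12; DMSO baseline.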

[19] = CCTE_Shafer_MEA_dev_inter_network_spike_interval_mean: CCTE's Neural Network Formation Assay for Mean Inter-network Spike Interval, Shafer Lab (AID 2284047; active means hit-call score of the fitted dose curve at least 0.9, where 1 is the maximum; inactive means score below 0.9)
Method in brief: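 Mean time between consecutive network-spike peaks, recorded extracellularly (adaptive spike detection) on DIV 5, 7, 9 and 12, summarized as trapezoidal AUC. Rat cortical cultures on MEAs dosed continuously days 0–12, re-dosed at feeds; loss-of-signal fit relative to DMSO.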

[20] = CCTE_Shafer_MEA_dev_network_spike_number: CCTE's Neural Network Formation Assay for Number of Network Spikes, Shafer Lab (AID 2284048; active means hit-call score of the fitted dose curve at least 0.9, where 1 is the maximum; inactive means score below 0.9)
Method in brief: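 Primary rat cortical neurons were seeded at 1.5 x 10^5 cells/well on PEI-coated 16-electrode MEA wells with laminin, exposed from plating day 0, compound renewed at DIV 5 and 9. Network spikes were recorded on days 5, 7, 9, 12 and summarized as trapezoidal AUC versus DMSO.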

[21] = CCTE_Shafer_MEA_dev_network_spike_peak: CCTE's Neural Network Formation Assay for Mean Number of Electrodes in Network Spike, Shafer Lab (AID 2284049; active means hit-call score of the fitted dose curve at least 0.9, where 1 is the maximum; inactive means score below 0.9)
Method in brief: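 Continuous 12-day exposure of rat cortical cultures, starting at plating, on MEA plates. Endpoint: electrodes participating in network-spike peaks, AUC across DIV 5–12, DMSO as negative control.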

[22] = CCTE_Shafer_MEA_dev_network_spike_duration_std: CCTE's Neural Network Formation Assay for Standard Deviation of Network Spike Duration, Shafer Lab (AID 2284052; active means hit-call score of the fitted dose curve at least 0.9, where 1 is the maximum; inactive means score below 0.9;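 further: hits are decreases in network spike duration SD versus DMSO vehicle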)
Method in brief: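 Network spike duration variability was collapsed across recordings on days 5, 7, 9 and 12 by trapezoidal area-under-curve and fitted downward against DMSO. Cultures were rat cortical neurons on PEI-coated MEA plates, dosed continuously from plating, refed with compound DIV 5/9.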

[23] = CCTE_Shafer_MEA_dev_per_network_spike_spike_number_mean: CCTE's Neural Network Formation Assay for Mean Number of Spikes in a Network Spike, Shafer Lab (AID 2284053; active means hit-call score of the fitted dose curve at least 0.9, where 1 is the maximum; inactive means score below 0.9)
Method in brief: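 Mean spike count within each network spike, taken in a 0.05 s window at its peak, was recorded on days 5, 7, 9 and 12 and integrated as trapezoidal area under the curve. Rat cortical cultures on MEA plates received continuous compound from day 0, refreshed at medium changes on DIV 5 and 9.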

[24] = CCTE_Shafer_MEA_dev_per_network_spike_spike_percent: CCTE's Neural Network Formation Assay for Percent of Spikes in a Network Spike, Shafer Lab (AID 2284054; active means hit-call score of the fitted dose curve at least 0.9, where 1 is the maximum; inactive means score below 0.9)
Method in brief: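 Primary rat cortical neurons on 16-electrode MEA wells (PEI-coated, laminin at plating), exposed from day 0 with renewal at DIV 5 and 9; spikes within 0.05 s of network-spike peaks over total spikes, AUC across days 5, 7, 9, 12.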

[25] = CCTE_Shafer_MEA_dev_LDH: CCTE's Lactate Dehydrogenase Assay for Cytotoxicity in the Neural Network Formation Assay, Shafer Lab (AID 2284068);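 further: exposure for twelve days from plating with re-dosing on DIV 5 and 9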
Method in brief: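 Primary rat cortical neurons were cultured on PEI-coated MEA plates and exposed from plating through day 12, with compound renewed at medium changes on DIV 5 and 9. LDH activity was read spectrophotometrically; loss of signal versus DMSO indicates reduced viability.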

Measured: outcome

CC(Cc1cccc(C(F)(F)F)c1)NCCOC(=O)c1ccccc1 (configuration not stated)
inactive: [1] | [2] | [3] | [4] | [5]

CN(C)CCN(Cc1ccc(Cl)cc1)c1ccccn1
inactive: [1] | [6] | [5]

Cl/C(=C\n1cncn1)c1ccc(Cl)cc1Cl
inactive: [1] | [2] | [3] | [4] | [5] | PGR (gene 5241) [7] | [8] | PGR (gene 5241) [9] | [10] | [11]

C[C@@H]1CC[C@@]2(OC1)O[C@H]1C[C@H]3[C@@H]4CC[C@H]5C[C@@H](O)CC[C@]5(C)[C@H]4CC(=O)[C@]3(C)[C@H]1[C@@H]2C
inactive: [1] | [2] | [3] | [4] | [5]

C=N[C@@H](C(=O)N[C@@H]1C(=O)N2[C@@H]1SC(C)(C)[C@@H]2C(=O)O)c1ccccc1
inactive: [1] | [2] | [3] | [4] | [5]

c1cc2c3c(c1)ccc1cccc(c13)C2
not listed: [6] | PGR (gene 5241) [7] | [8] | PGR (gene 5241) [9] | [10] | [11]
inactive: all other assays above
